PubChem BioAssay (Tox21)
Activity calls are given as the source filed them. Calls come from the whole dose curve; as a rule, active = well fitted curve in the direction sought with a large enough effect in the repeat runs; inconclusive = weak or mixed curves; inactive = flat fitted curve, though single readings scatter.

Assay: qHTS assay to test for compound auto fluorescence at 535 nm (green) in HepG2 cells (AID 720675)
Conditions: green autofluorescence 485/535 nm, 1 h; series mostly up to 91.3 µM
From the text: National Center for Advancing Translational Sciences [NCATS]
NIH Chemical Genomics Center [NCGC]
U.S. Environmental Protection Agency [EPA]
National Institutes of Environmental Health Sciences [NIEHS]
National Toxicology Program [NTP]
U.S. Food and Drug Administration [FDA]
Compound auto fluorescence often interferes with screening of the compound library against various biological targets and signaling pathways. Some of these compounds may have fluorophoric properties. Such properties may interfere with the assay outputs resulting in false positives and/or negatives. To decrease such complications and ensure the compound activities are relevant in terms of biological response, the Tox21 10K compound library was screened for auto fluorescence.
From the fluorophores used as reporter signals in our screening assays, the auto fluorescence equivalencies of compounds against three fluorophores have been evaluated: Triamterene, Fluorescein and Rose Bengal sodium for blue, green and red fluorescence, respectively. The fluorescence intensities were measured using Excitation/Emission wavelengths at 405/460nm, 485/535nm and 540/590nm for blue, green and red labels, respectively. This assay includes the green fluorescence data.
Tox21 Assay Protocol Summary:
2,000 HepG2 cells in 5 uL of culture medium (MEM containing 10% FBS) per well were dispensed into black wall/clear bottom 1536-well plates using a Multidrop Combi Dispenser (ThermoFisher Scientific, Waltham, MA). The assay plates were incubated overnight at 37 C to allow cell attachment to the well bottom, followed by the transfer of 23 nL compound or DMSO vehicle by a pintool work station (Kalypsys , San Diego, CA). After the assay plates were incubated for 1 hr at 37 C and 5% CO2, fluorescence intensities in the assay plates were measured by an Envision (PerkinElmer, Shelton, CT) plate reader using three labels for measuring blue, green and red fluorescence at […] 460, 535 and 590 nm respectively.
In the case of `CN(C)C(=O)Nc1cccc(C(F)(F)F)c1`, the outcome is reported as “inactive”.
With `CNC(=O)O/N=C(\SC)C(=O)N(C)C` the outcome was “inactive”.
In the case of `ClCCOCCCl`, the outcome is reported as “inactive”.
In the case of `Cc1cccc(N)c1`, the outcome is reported as “inactive”.
With `N#CN=C(N)N` the outcome was “inactive”.
With `COc1cc(-c2ccc(N)c(OC)c2)ccc1N` the outcome was “inactive”.
With `Oc1ccc(Cl)cc1` the outcome was “inactive”.
With `Cl/C=C/Cl` the outcome was “inactive”.
In the case of `CN1C(=O)CCS(=O)(=O)C1c1ccc(Cl)cc1` (stereo not given), the outcome is reported as “inactive”.
With `Nc1ccc(N)cc1` the outcome was “inactive”.
With `CNCC(O)c1ccc(O)cc1` (stereo not given) the outcome was “inactive”.
With `CN(C)C(=O)C(c1ccccc1)c1ccccc1` the outcome was “inactive”.
For `O=C(O)Cc1ccccc1`, the outcome was “inactive”.
For `Oc1c(Br)cc(Br)cc1Br`, the outcome was “inactive”.
For `CCSC(=O)N1CCCCCC1`, the outcome was “inactive”.
For `CNC(=O)O/N=C/C(C)(C)S(C)=O` (stereo not given), the outcome was “inactive”.
In the case of `Nc1ccc([As](=O)(O)O)cc1`, the outcome is reported as “inactive”.
For `Cc1cc(O)ccc1Cl`, the outcome was “inactive”.
In the case of `COC(C)(C)CCCC(C)C/C=C/C(C)=C/C(=O)OC(C)C` (stereo not given), the outcome is reported as “inactive”.
In the case of `CC(=O)/C=C/c1ccccc1`, the outcome is reported as “inactive”.
For `O=[N+]([O-])c1cc([As](=O)(O)O)ccc1O`, the outcome was “inactive”.
For `CCOc1ccc(N)cc1`, the outcome was “inactive”.
In the case of `COC(=O)Nc1cccc(OC(=O)Nc2cccc(C)c2)c1`, the outcome is reported as “inactive”.
With `CC(C)(C)C(=O)CCl` the outcome was “inactive”.
For `Clc1cnc(Oc2ccc(Oc3ncc(Cl)cc3Cl)cc2)c(Cl)c1`, the outcome was “inactive”.
With `C[C@]12CC[C@H](O)CC1=CC[C@@H]1[C@@H]2CC[C@]2(C)C(=O)CC[C@@H]12` the outcome was “inactive”.
With `CCCOC(=O)c1ccccc1C(=O)OCCC` the outcome was “inactive”.
For `C[C@H]1C(=O)O[C@@H]2CCN3CC=C(COC(=O)[C@](C)(O)[C@]1(C)O)[C@H]23`, the outcome was “inactive”.
For `CCOC(=O)CC(SP(=O)(OC)OC)C(=O)OCC` (stereo not given), the outcome was “inactive”.
For `ClC(Cl)c1ccccc1`, the outcome was “inactive”.
With `Cc1ccc(O)c(C)c1` the outcome was “inactive”.
In the case of `CSc1nnc(C(C)(C)C)c(=O)n1N`, the outcome is reported as “inactive”.
In the case of `C/C=C/c1ccc2c(c1)OCO2`, the outcome is reported as “inactive”.
For `OC[C@@H](O)[C@H]1O[C@@H]2O[C@H](C(Cl)(Cl)Cl)O[C@@H]2[C@H]1O`, the outcome was “inactive”.
For `CCCCCCCCCCCCCCCCCC(=O)O`, the outcome was “inactive”.
In the case of `FC(F)(F)c1ccc(Cl)cc1`, the outcome is reported as “inactive”.
In the case of `CCOP(=S)(OCC)Oc1ccc([N+](=O)[O-])cc1`, the outcome is reported as “inactive”.
With `O=C(O)CCCc1ccc(N(CCCl)CCCl)cc1` the outcome was “inactive”.
In the case of `COc1nc(NC(C)C)nc(NC(C)C)n1`, the outcome is reported as “inactive”.
With `CN(C)CCC#N` the outcome was “inactive”.
